Values joined by “and” are separate entries in the source; they are usually repeats but may differ in a detail not shown here. Identical values can stand only once. This is part of a sample that, as a whole, favours compounds with a hit. Of some 83,000 tested, about 20% had one in any assay.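 Interpretation: 100, growth as untreated; towards 0, rising growth inhibition; 0, no net growth; 0 to -100, cell death. Compounds scoring below 10 were considered active.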 A number with no mark means an inactive call. Active and inactive are the calls of the source.
Columns and labels:
Experiment in all cases: NCI-60 one-dose screen, 48 h (100 = growth as untreated, 0 = no growth, -100 = all killed)
HCT-15 colon = conditions: 10 µM unless noted
HT29 colon = test system: HT29 colon
SNB-75 CNS = test system: SNB-75 CNS
U251 CNS = test system: U251 CNS
PC-3 prostate = test system: PC-3 prostate
SK-MEL-5 melanoma = test system: SK-MEL-5 melanoma
UACC-62 melanoma = test system: UACC-62 melanoma
LOX IMVI melanoma = test system: LOX IMVI melanoma
SK-MEL-28 melanoma = test system: SK-MEL-28 melanoma
SNB-19 CNS = test system: SNB-19 CNS

CC[C@]12C=CCN3CC[C@@]4(c5ccc(OC)cc5N(C)[C@H]4[C@@](O)(C(=O)OC)[C@@H]1OC(=O)CCCC[P+](c1ccc(F)cc1)(c1ccc(F)cc1)c1ccc(F)cc1)[C@@H]32
growth (HCT-15 colon): 102%
growth (HT29 colon; 10 µM unless noted): 15.9%
growth (SNB-75 CNS; 10 µM unless noted): -5.3% (active)
growth (U251 CNS; 10 µM unless noted): 13%
growth (PC-3 prostate; 10 µM unless noted): 15.7%
growth (SK-MEL-5 melanoma; 10 µM unless noted): -59.7% (active)
growth (UACC-62 melanoma; 10 µM unless noted): -69.6% (active)
growth (LOX IMVI melanoma; 10 µM unless noted): 25%
growth (SK-MEL-28 melanoma; 10 µM unless noted): -54.9% (active)

Cc1cnc2ccc(Oc3ccccc3-c3ccccc3)nn12
growth (HCT-15 colon): 103%
growth (HT29 colon; 10 µM unless noted): 108%
growth (SNB-75 CNS; 10 µM unless noted): 126%
growth (U251 CNS; 10 µM unless noted): 100%
growth (PC-3 prostate; 10 µM unless noted): 105%
growth (SK-MEL-5 melanoma; 10 µM unless noted): 107%
growth (UACC-62 melanoma; 10 µM unless noted): 101%
growth (LOX IMVI melanoma; 10 µM unless noted): 97.9%
growth (SK-MEL-28 melanoma; 10 µM unless noted): 113%

O=C(N=Nc1c(O)[nH]c2ccc(Br)cc12)c1ccc2nc(-c3ccc(Cl)cc3)[nH]c2c1
growth (HCT-15 colon): 58.9%
growth (HT29 colon; 10 µM unless noted): 10.7%
growth (SNB-75 CNS; 10 µM unless noted): -18% (active)
growth (U251 CNS; 10 µM unless noted): -91.8% (active)
growth (PC-3 prostate; 10 µM unless noted): 10%
growth (SK-MEL-5 melanoma; 10 µM unless noted): 37.3%
growth (UACC-62 melanoma; 10 µM unless noted): -74.8% (active)
growth (LOX IMVI melanoma; 10 µM unless noted): -100% (active)
growth (SK-MEL-28 melanoma; 10 µM unless noted): -96.3% (active)

CCCCCCCCc1ccc(C(=O)Nc2ccc(C)cc2C(=O)O)cc1
growth (HCT-15 colon): 53.2%
growth (HT29 colon; 10 µM unless noted): 109%
growth (SNB-75 CNS; 10 µM unless noted): 106%
growth (U251 CNS; 10 µM unless noted): 75.4%
growth (PC-3 prostate; 10 µM unless noted): 66.6%
growth (SK-MEL-5 melanoma; 10 µM unless noted): 87.1%
growth (UACC-62 melanoma; 10 µM unless noted): 87.8%
growth (LOX IMVI melanoma; 10 µM unless noted): 89.9%
growth (SK-MEL-28 melanoma; 10 µM unless noted): 108%

CC/C(=C(\c1ccc(O)cc1)c1ccc(OCCNC)cc1)c1ccccc1
growth (HT29 colon; 1 µM): 98.7%
growth (HT29 colon; 10 µM): 55.6%
growth (SNB-75 CNS; 1 µM): 110%
growth (SNB-75 CNS; 10 µM): 62.7%
growth (SNB-19 CNS; 1 µM): 94.6%
growth (SNB-19 CNS; 10 µM): 98.6%
growth (U251 CNS; 1 µM): 98.6%
growth (U251 CNS; 10 µM): 57.4%
growth (PC-3 prostate; 1 µM): 101%
growth (PC-3 prostate; 10 µM): 83%
growth (SK-MEL-5 melanoma; 1 µM): 97.1%
growth (SK-MEL-5 melanoma; 10 µM): 89.2%
growth (UACC-62 melanoma; 1 µM): 91.6%
growth (UACC-62 melanoma; 10 µM): 101%
growth (LOX IMVI melanoma; 1 µM): 86.9%
growth (LOX IMVI melanoma; 10 µM): 83.1%
growth (SK-MEL-28 melanoma; 1 µM): 98.5%
growth (SK-MEL-28 melanoma; 10 µM): 93.3%

O=C(c1ccc(O)cc1)C1[C@H](c2ccc(Cl)cc2)[C@@H](c2ccccc2)NC12C(=O)Nc1ccc(Br)cc12 (some centres not stated)
growth (HCT-15 colon): -67% (active)
growth (HT29 colon; 10 µM unless noted): -68.1% (active)
growth (SNB-19 CNS; 10 µM unless noted): -2.97% (active)
growth (U251 CNS; 10 µM unless noted): -62% (active)
growth (PC-3 prostate; 10 µM unless noted): -16% (active)
growth (SK-MEL-5 melanoma; 10 µM unless noted): -93.3% (active)
growth (UACC-62 melanoma; 10 µM unless noted): -40% (active)
growth (LOX IMVI melanoma; 10 µM unless noted): -100% (active)
growth (SK-MEL-28 melanoma; 10 µM unless noted): -5.57% (active)

COc1cccc(-c2ccc(/C=N/NC(=O)c3[nH]c4ccc(Br)cc4c3-c3ccccc3)s2)c1
growth (HCT-15 colon): 3.37% (active)
growth (HT29 colon; 10 µM unless noted): -32.2% (active)
growth (SNB-19 CNS; 10 µM unless noted): 11.7%
growth (U251 CNS; 10 µM unless noted): -23% (active)
growth (PC-3 prostate; 10 µM unless noted): 23.7%
growth (SK-MEL-5 melanoma; 10 µM unless noted): -60.9% (active)
growth (UACC-62 melanoma; 10 µM unless noted): -17.1% (active)
growth (LOX IMVI melanoma; 10 µM unless noted): 4.04% (active)
growth (SK-MEL-28 melanoma; 10 µM unless noted): 8.82% (active)

Cc1ccc(Cl)cc1NC(=O)Nc1nc2ccc([N+](=O)[O-])cc2s1
growth (HCT-15 colon): -4.98% (active)
growth (HT29 colon; 10 µM unless noted): -18.9% (active)
growth (SNB-19 CNS; 10 µM unless noted): 7.85% (active)
growth (U251 CNS; 10 µM unless noted): -26.6% (active)
growth (PC-3 prostate; 10 µM unless noted): 2.69% (active)
growth (SK-MEL-5 melanoma; 10 µM unless noted): -81.1% (active)
growth (UACC-62 melanoma; 10 µM unless noted): -15.4% (active)
growth (LOX IMVI melanoma; 10 µM unless noted): -21.1% (active)
growth (SK-MEL-28 melanoma; 10 µM unless noted): -17% (active)

COc1ccc(NC(=O)CSc2nnc(-c3ccc(-c4nc5ccc(Cl)cc5[nH]4)cc3)o2)cc1
growth (HCT-15 colon): 41.9%
growth (HT29 colon; 10 µM unless noted): 47.8%
growth (SNB-19 CNS; 10 µM unless noted): -29.2% (active)
growth (U251 CNS; 10 µM unless noted): -58% (active)
growth (PC-3 prostate; 10 µM unless noted): -20.7% (active)
growth (SK-MEL-5 melanoma; 10 µM unless noted): 7% (active)
growth (UACC-62 melanoma; 10 µM unless noted): -32.6% (active)
growth (LOX IMVI melanoma; 10 µM unless noted): -33.3% (active)
growth (SK-MEL-28 melanoma; 10 µM unless noted): -76% (active)

NC(=Nc1ccc(OCCCCCCCCn2cnnn2)cc1)c1ccccc1
growth (HCT-15 colon): 14.6%
growth (SNB-75 CNS; 10 µM unless noted): 45.4%
growth (SNB-19 CNS; 10 µM unless noted): 20.8%
growth (PC-3 prostate; 10 µM unless noted): 36.2%
growth (UACC-62 melanoma; 10 µM unless noted): 28.3%
growth (LOX IMVI melanoma; 10 µM unless noted): 23%
growth (SK-MEL-28 melanoma; 10 µM unless noted): 65.1%

Cc1nc(N)ncc1-c1ccc2ncnc(N3CCc4cc(F)c(Cl)cc43)c2c1
growth (HCT-15 colon): 55.5%
growth (HT29 colon; 10 µM unless noted): 67.2%
growth (U251 CNS; 10 µM unless noted): 67%
growth (PC-3 prostate; 10 µM unless noted): 54.4%
growth (SK-MEL-5 melanoma; 10 µM unless noted): 77.1%
growth (UACC-62 melanoma; 10 µM unless noted): 71.8%
growth (LOX IMVI melanoma; 10 µM unless noted): 60.9%
growth (SK-MEL-28 melanoma; 10 µM unless noted): 107%

CCCCCCCCc1ccc(C(=O)Nc2ccc(C)c(OP(=O)(O)O)c2)cc1
growth (HCT-15 colon): 95.5%
growth (HT29 colon; 10 µM unless noted): 106%
growth (U251 CNS; 10 µM unless noted): 92%
growth (PC-3 prostate; 10 µM unless noted): 91.3%
growth (SK-MEL-5 melanoma; 10 µM unless noted): 103%
growth (UACC-62 melanoma; 10 µM unless noted): 90.6%
growth (LOX IMVI melanoma; 10 µM unless noted): 92.9%
growth (SK-MEL-28 melanoma; 10 µM unless noted): 116%

CC(=O)Nc1cccc(-n2c(COc3ccc(I)cc3)nc3ccccc32)c1
growth (HCT-15 colon): 69.6% and 108%
growth (HT29 colon; 10 µM unless noted): 105% and 119%
growth (SNB-19 CNS; 10 µM unless noted): 93.5% and 103%
growth (U251 CNS; 10 µM unless noted): 81.8% and 105%
growth (PC-3 prostate; 10 µM unless noted): 63.3% and 107%
growth (SK-MEL-5 melanoma; 10 µM unless noted): 74.1% and 104%
growth (UACC-62 melanoma; 10 µM unless noted): 61.4% and 97.8%
growth (LOX IMVI melanoma; 10 µM unless noted): 85.3% and 107%
growth (SK-MEL-28 melanoma; 10 µM unless noted): 107% and 116%
